Results from the OligoGym collection.

Biological target: DHCR7
Experiment: pooled miR-30 sensor sort-seq; sequence = guide strand
Conditions: shRNA
Further: reference of the scale not given here.

Sequence	sensor-assay potency score (higher = more potent)
TGATACTTGTTCACAACCCCTG	-0.124
TAGGAAGATGACGCTCGCCAGT	-1.46
TACAGAAGCACCTGGAAGGTGA	0.0614
AAGTAGTAGACGATGAAGGGGG	0.135
TAGATGATGTAGAAGTAGGGCA	0.47
AACAGCTTGAAGTCAAACCACT	-1.51
TACTTGTTCACAACCCCTGCAG	-0.0403
TTGCTGTGGTGCCTCTGCCCAT	-1.54
TATAGGTGGAGTCTTGGCCCAG	-1.1
TTGACCATGGCGAAGGTGGAGA	-0.859

Biological target: DHPS
Experiment: as above
Conditions: shRNA

Sequence	sensor-assay potency score (higher = more potent)
TATTGATCCCGTTCTCCCGGAG	-0.362
AAAGGTTTCAGCCACAAGCAGG	-1.41
TTGACTTGCTGTACAGCGCGCC	0.283
TGATGTAAACAGCGTAGTCGGC	-0.353
TAGGAATGGAAGAAGATCATGT	0.621
TCGAGCTGTGCTTTAGCACGGC	-0.48
TTGATGTAAACAGCGTAGTCGG	-0.879
TATCCCAGGAAAATGGTGCAGC	-0.649
TCTTCATCCTGTGACAGTGGTT	-0.839
TGTGTTGATGTAAACAGCGTAG	-0.876
TTTCCGATCCTATTGATCCCGT	-0.549
TCGGGCGGCAACGTCGAGCTGT	-0.875
TGAGGTTGGATGTATATCCCAG	-0.155
TAGCTGACCAAAAAGTAGGGGA	0.0141
TTCTTCTCGATCATGGCATTGA	-0.43
TAATACACGGACTCTGGGTTGT	-0.152
TTGGTTGCTTGGAAGCCGGTGG	-0.209
TTCCAGCTTCTTCTCGATCATG	-1.22
TAAACAGCGTAGTCGGCCCCGT	-0.782
TTGCTGTACAGCGCGCCCGAAG	-1.67
